# Pf growth 48h: P. falciparum growth inhibition at 48 hours (one generation); Potency, µM (highest dose often 28.7 µM), inactives show top-dose activity change, negative = inhibition, actives largely listed as inhibitors; 310,000 tested, 5.9% active; P. falciparum luciferase growth in erythrocytes, 48 h; also: potency is read from the fitted curve at half-maximal effect; % is scaled to controls: 0 for no effect and ±100 for the full control effect
#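 Here the parasites carry a stable luciferase gene and grow inside erythrocytes in Albumax-based RPMI medium with compound for one erythrocytic cycle. Activity is scored as loss of luminescent signal.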
# Shiga inhibitor: blocks Shiga toxin action in Vero cells; Vero cells, Shiga toxin protein synthesis inhibition reporter; inhibition, % at 38.7 µM; 290,000 tested, 9.2% active; in the data active = inhibition mostly above about 28%, no sharp cut-off; inactive = mostly below about 43%; also: 0% is about no effect
# Pf growth 96h: inhibits malaria parasite growth, 96 h | P. falciparum luciferase reporter growth, 96 h | AID 504834 | 320,000 tested, 6.9% active | Potency, µM (doses to about 28.7 µM), inactives show top-dose activity change, negative = inhibition, hits mostly inhibitors; also: potency is read from the fitted curve at half-maximal effect; % is scaled to controls: 0 for no effect and ±100 for the full control effect
#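 Two-generation exposure (96 h) targets delayed-death phenotype. Reporter parasites carrying integrated firefly luciferase, in red cells at 2% hematocrit and 0.05% parasitemia final, kept at 37 C, 5% CO2; luminescence loss indicates inhibition.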
# Cycloheximide cs: affects cycloheximide protein synthesis inhibition readout, counter-screen; cell reporter, cycloheximide protein synthesis inhibition counterscreen; max response, %; 300,000 tested, 12% active; AID 2314; in the data active = max response mostly above about 13%, no sharp cut-off; inactive = mostly below about 14%; also: read at 38.3 µM for the half of the compounds with a filed dose; 0% is about no effect
# The depositor's hits bear a star; i = inactive; ? = inconclusive; · = no result given; [ ] = dose if it differs, or a comment. An excerpt weighted towards active compounds, which were near 21% of everything screened. Unless noted, calls follow the shape of the dose curve; as a rule, active = well fitted inhibition curve with a large enough effect; inconclusive = small, poorly fitted or top-dose-only effect, or another doubt; inactive = no such curve, though single readings can be large or run the other way.
SMILES,Pf growth 48h,Shiga inhibitor,Pf growth 96h,Cycloheximide cs
O=C(CCN1CCCCC1)c1ccc2c(c1)OCCO2,-7%,2,1%,14
COc1ccc(OC)c(NC(=O)CNC(c2ccccc2)c2ccccc2)c1,12µM*,18,9.3µM*,5
COc1ccc(S(=O)(=O)N2c3cc(C)ccc3OCC2C(C)(C)C)cc1 (stereo not given),?,-17,?,-2
Nc1c(C(=O)NCCc2ccccc2)c2nc3ccccc3nc2n1CCN1CCOCC1,?,3,2%,8
O=C(O)c1ccc2c(c1)S(=O)(=O)c1cc(Cl)ccc1C2=O,65%,·,50%,·
CC(C(=O)c1c[nH]c2ccccc12)N1CCOCC1 (stereo not given),-7%,-1,2%,-2
CC(=O)Nc1nc(C)c(Oc2ccc(C)cc2)c(=O)[nH]1,?,-3,?,-1
O=C(c1ccc(N2CCCS2(=O)=O)cc1)N1CCN(c2ccccc2)CC1,29%,15,3%,0
COC(=O)c1ccc(N2CCN(C(=O)C3CC3)CC2)c([N+](=O)[O-])c1,6%,-2,?,1
CCn1ccnc1CN1CCCC(C(=O)c2ccc3cc(OC)ccc3c2)C1 (stereo not given),2.9µM*,13,?,2
OC(CCN1CCCCC1)(c1ccccc1)c1ccccc1,?,-4,?,-2
COc1ccc(CNC(=O)/C=C/c2ccc(OCCCF)cc2)cc1,?,60,14%,14
CCOC(=O)Cc1csc(NC(=O)/C=C/c2ccc(OC)cc2)n1,21%,115*,14%,37*
CC(NS(=O)(=O)c1ccccc1)C(c1cccs1)N1CCN(c2ccccc2)CC1 (stereo not given),?,-2,8.3µM*,-1
CCCCNCCOCCOc1ccccc1-c1ccccc1,10µM*,16,?,-3
O=C1OC(c2ccccc2)=N/C1=C\N1CCCCC1,106%,61*,425%,42*
CC1CN=C(Nc2cccc3ccccc23)S1 (stereo not given),11%,37,15%,19*
Cc1ccccc1NC(=O)CCCNC(=O)c1ccc(Cl)cc1,-11%,-5,11%,2
Cn1c(SCC(=O)NCc2ccco2)nnc1-c1ccc(S(=O)(=O)N2CCOCC2)cc1,-10%,4,12µM*,-5
Cc1oc2cc3oc(=O)c(CCC(=O)NC4CC4)c(C)c3cc2c1C,?,1,?,-4
CC1CC(C)CN(CCCNC(=O)c2ccc3c(c2)ncn3C2CCCC2)C1 (stereo not given),?,15,10µM*,6
Cc1cc(C(=O)NC2CC(C)(C)Cc3c2cnn3-c2cccc(F)c2)n(C)n1 (stereo not given),?,18,9.3µM*,14
O=C(N/N=C/c1cccc2ccccc12)c1n[nH]c2c1CCCC2,-26%,23,5%,7
CN(C)/C=C/C(=C\C(=O)C(F)(F)F)Nc1ccc(C(F)(F)F)cc1,-11%,-18,0%,2
CC1CC(C)CN(C(=O)COC(=O)c2cn(C)c3ccccc23)C1 (stereo not given),14%,·,1%,·
SMILES,Pf growth 48h,Shiga inhibitor,Pf growth 96h,Cycloheximide cs
Cc1ccccc1CN1CCN(CCCc2ccccc2)C(CCO)C1 (stereo not given),?,-8,4%,-2
CCC(=O)Nc1ccc(OCc2nc3ccccc3s2)cc1,i,117*,11%,44*
CCOc1ccc(C(=O)/C=C/c2ccccc2C(F)(F)F)cc1,21%,22,9%,21*
CC(=O)Nc1ccc(C2=NNC(=Nc3ccc(S(=O)(=O)N4CCOCC4)cc3)SC2)cc1,?,-2,12µM*,-1
COc1ccc(N2CCN(Cc3cc(=O)oc4c3ccc3ccccc34)CC2)cc1,-16%,2,12µM*,-3
NC(=O)Cc1ccc(C(=O)c2ccc(Cl)cc2Cl)s1,37%,48*,51%,23*
COc1ccc(-c2csc(NC(=O)CN3C(=O)CCC3=O)n2)cc1OC,22%,-6,21%,-2
COC(=O)Cc1c(C)c2ccc(OCC(=O)NC3CCS(=O)(=O)C3)cc2oc1=O (stereo not given),14%,-3,1%,-1
CC1CCC(NC(=O)CC(NC(N)=O)c2ccccc2Cl)CC1 (stereo not given),17%,57,79%,31*
O=C(C1=C[C@@H](c2coc3ccccc3c2=O)C[C@@H](OCCCCO)O1)N1CCN(Cc2ccccc2)CC1,?,-17,?,-2
CCCn1c2c(c(O)c(C(=O)Nc3nc4ccccc4s3)c1=O)CCCC2,18%,-18,-6%,-2
CCOC(=O)CSc1nc(=O)n2cccc(C)c2n1,-10%,-6,10%,-4
CCC(CC)C(=O)c1c[nH]c(C(=O)OC)c1,14%,-5,5%,-2
CNC(=O)c1[nH]cnc1C(=O)NCC(=O)OCc1ccccc1,57%,26,63%,-2
